Mot1-301 SUMO: SUMOylation pathway inhibition by Mot1-301 growth rescue. S. cerevisiae Mot1-301 growth rescue, ATP luminescence, 38.5C; percent above DMSO median, 100 means doubled. growth rescue, % at 18.8 µM. 320,000 tested, 1% active. AID 2716;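 active means every valid replicate shows activation above 250% relative to neutral control wells; inactive means the rest, any valid replicate at or below 250%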;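 further: OY570 slx delta 5 strain wells were the positive control but not used for scaling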
NALP3 yeast inh: NALP3 inhibition in yeast; Yeast reconstituted NLRP3/ASC/caspase-1, beta-gal luminescence, 24 h; inhibition, % at 10 µM; 330,000 tested, 0.39% active; AID 2825;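 active means inhibition of 50% or more; inactive means inhibition below 50%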;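 further: plate controls were induced DMSO wells for no effect and uninduced yeast grown without galactose for full effect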
CHT block: inhibitors of human choline transporter CHT. Q9GZV3. CHT-expressing cells, membrane potential dye, choline response; stronger effect = lower value. B-score at 10 µM. 310,000 tested, 0.86% active;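 active means B-score over 3 SD under the library average, and starting fluorescence ratio not unusually high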;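 further: choline stimulus applied at its EC90 after an EC20 pre-addition; B-score computed on integrated fluorescence ratio after choline addition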
Target sequence (Q9GZV3 whole entry, looked up): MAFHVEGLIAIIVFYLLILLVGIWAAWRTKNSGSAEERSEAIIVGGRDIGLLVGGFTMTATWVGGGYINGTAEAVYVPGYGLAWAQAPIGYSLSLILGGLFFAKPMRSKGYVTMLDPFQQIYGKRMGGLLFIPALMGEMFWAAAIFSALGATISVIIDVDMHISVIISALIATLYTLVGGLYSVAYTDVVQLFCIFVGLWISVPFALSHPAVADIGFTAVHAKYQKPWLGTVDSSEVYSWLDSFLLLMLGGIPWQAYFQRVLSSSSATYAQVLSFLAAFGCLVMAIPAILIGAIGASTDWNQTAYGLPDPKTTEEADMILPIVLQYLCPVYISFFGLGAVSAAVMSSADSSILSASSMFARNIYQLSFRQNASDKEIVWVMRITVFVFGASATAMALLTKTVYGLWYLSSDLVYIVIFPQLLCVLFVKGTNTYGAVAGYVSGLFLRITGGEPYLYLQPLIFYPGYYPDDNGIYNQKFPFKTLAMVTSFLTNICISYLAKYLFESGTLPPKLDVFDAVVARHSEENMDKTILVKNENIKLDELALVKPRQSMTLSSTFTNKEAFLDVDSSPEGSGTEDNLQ
NALP1 inh: blocks the NALP1 inflammasome reconstituted in yeast; S. cerevisiae NALP1/ASC/caspase-1 growth, X-gal OD620, 72 h; inhibition, % at 10 µM; AID 2071; 280,000 tested, 0.61% active; in the data active means inhibition mostly above about 24%, no sharp cut-off; inactive means mostly below about 32%
CHT allo act: allosterically activates the human high affinity choline transporter; CHT-expressing cells, membrane potential dye, choline EC20; stronger effect = higher value; LV-AA mutant CHT in HEK293 cells; B-score at 10 µM; 310,000 tested, 0.49% active; AID 488977;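 active means initial fluorescence not abnormally high and integrated response B-score, plate-corrected, over 3 SD above library mean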
A1 inh: inhibitors of the anti-apoptotic protein A1, read as caspase activation | MEF A1-2A-BIM cells, Caspase-Glo 3/7 luminescence, 3 h; percent of clofoctol response, vehicle zero | caspase activation, % (no concentration beside the values) | 330,000 tested, 0.066% active | AID 2462;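 active means over half of replicate activation scores above 10%, or exactly half above 10 with the replicate mean above 10; inconclusive means replicate mean below 10 yet half the replicates above 10; inactive means over half of replicates below 10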
CHT block conf: confirmation of human choline transporter CHT inhibitors. AID 493221. CHT-expressing cells, choline membrane potential dye; LV-to-AA substituted CHT, HEK293 cells. CHT activity remaining % of control (stronger effect = lower value), % at 10 µM. shares compounds with CHT block. 2,400 tested, 70% active;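 active means choline transporter activity left, mean of duplicates at 10 µM, below buffer-only control mean minus 3 SD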;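 further: depolarization triggered by choline at its EC90 following an EC20 pre-addition; 0% = hemicholinium-3 full block and 100% = buffer-only control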
HEK293 CHT ctr: counter-screen for CHT inhibitors: effect in parental HEK293 cells; shares compounds with CHT block; membrane potential dye, choline response; active = decrease or increase beyond buffer ±3SD; membrane potential ratio readout (active if shifted either direction beyond buffer ±3SD; no single direction) at 10 µM; 2,400 tested, 4% active;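 further: parental cells lack the transporter so any hit is non-specific; ratio is peak minus trough fluorescence over baseline after EC90 choline challenge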
An asterisk follows results filed as active. The list is not random: actives were taken first. Their share in the collection is about 3%.

Screening c1ccc(-c2nnc(-c3ccccn3)nn2)nc1 returned Mot1-301 SUMO -28, NALP3 yeast inh 11, CHT block inactive, CHT allo act inactive and A1 inh -7.
Cc1ccc(NC(=O)CSc2ccc(Br)cc2)cc1S(=O)(=O)N1CCOCC1 was read as Mot1-301 SUMO -8, NALP3 yeast inh 15, CHT block inactive, CHT allo act inactive and A1 inh 0.
Screening Cc1cccc(OCCC(=O)Nc2ccc(Cl)cc2F)c1 returned Mot1-301 SUMO -15, NALP3 yeast inh 25, CHT block inactive, NALP1 inh 11, CHT allo act inactive and A1 inh 0.
For O=C(CCc1ccccc1)NNC(=S)NC(=O)c1ccc(Cl)cc1 the results were Mot1-301 SUMO -9, NALP3 yeast inh 22, CHT block -5.7*, NALP1 inh -5, CHT allo act inactive, A1 inh 0, CHT block conf 70%* and HEK293 CHT ctr inactive.
Oc1c(Cl)cc(Cl)cc1C=Nc1ccc(Br)cc1 was read as Mot1-301 SUMO 38, NALP3 yeast inh 0, CHT block -6.5*, NALP1 inh 16, CHT allo act inactive, A1 inh 0, CHT block conf 51%* and HEK293 CHT ctr inactive.
Screening COC(=O)c1ccc(C)c(NS(=O)(=O)c2ccc(C)c([N+](=O)[O-])c2)c1 returned Mot1-301 SUMO -5, NALP3 yeast inh -14, CHT block inactive, NALP1 inh 20, CHT allo act inactive and A1 inh 0.
For Cc1cc(C)nc(SCc2cc(=O)c(OC(=O)c3cc([N+](=O)[O-])ccc3Cl)co2)n1 the results were Mot1-301 SUMO -21, NALP3 yeast inh 15, CHT block -7.4*, NALP1 inh 40, CHT allo act inactive, A1 inh 0, CHT block conf 28%* and HEK293 CHT ctr inactive.
For O=S(=O)(Nc1nc2ccccc2s1)c1ccc(Cl)nc1 the results were Mot1-301 SUMO 6, NALP3 yeast inh -6, CHT block inactive, NALP1 inh 4, CHT allo act inactive, A1 inh 1, CHT block conf 67%* and HEK293 CHT ctr inactive.
CCCc1cc(=O)[nH]c(SCC(=O)c2cc(C)n(CC(F)(F)F)c2C)n1 was read as Mot1-301 SUMO 3, NALP3 yeast inh 10, CHT block -6.3*, NALP1 inh -13, CHT allo act inactive, A1 inh 1, CHT block conf inactive and HEK293 CHT ctr inactive.
`CCOc1ccccc1NC(=O)CCS(=O)(=O)c1ccc2c(c1)CCN2C(C)=O` gave Mot1-301 SUMO 8, NALP3 yeast inh -1, CHT block inactive, NALP1 inh 29, CHT allo act inactive and A1 inh 0.
For COc1ccc(-c2noc(CSc3nc(N)cc(=O)[nH]3)n2)cc1 the results were Mot1-301 SUMO 226, NALP3 yeast inh 3, CHT block inactive, CHT allo act inactive and A1 inh 0.
For COc1ccccc1CNC(=O)CCNC(=O)c1ccco1 the results were NALP3 yeast inh 21.
`CCCCN(CCCC)CCCNC(=O)C12CN(Cc3ccccc3)CC1C(c1cccc([N+](=O)[O-])c1)=NO2` (configuration not stated) gave Mot1-301 SUMO 106, NALP3 yeast inh 16, CHT block -11*, NALP1 inh 33, CHT allo act inactive, A1 inh 0, CHT block conf 15%* and HEK293 CHT ctr inactive.

Source: PubChem BioAssay (several laboratories)
